The record followed here is PubChem BioAssay (NCATS).

Results filed as inconclusive are left out. Where a call stands in place of a potency, no number is given. Activity calls are given as the source filed them. Calls come from the whole dose curve; as a rule, active = well fitted inhibition curve with a large enough effect; inconclusive = small, poorly fitted or top-dose-only effect; inactive = no such curve, though single readings can be large or run the other way.
Potency is the fitted concentration of half-maximal effect.

A short description of this assay: P-glycoprotein substrates identified in KB-3-1 adenocarcinoma cell line, qHTS therapeutic library screen (AID 1346986). Note: nearly all actives have a fitted effect of over 60% in size.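 Note: potency is for cytotoxicity meaning loss of cell viability.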 To be noted: KB-3-1 parental cells viability, CellTiter-Glo, 72 h; series mostly up to 44.5 µM. In a few lines:
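KB-3-1 parental cells and P-gp-overexpressing KB-8-5-11 (colchicine omitted during assay) plated at 500 cells/well, dosed in dose-response, incubated 72 h at 37 degree C. CellTiter-Glo luminescence read; KB-8-5-11 also tested with tariquidar.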
Background: qHTS replaces the single test concentration by a dilution series.
Consider `CC1(C)CCCC2(C)C1C(OC(=O)/C=C/C=C/C=O)C=C1COC(=O)C12O` (centres undefined), for which the Potency entry was “inactive”.

Take `C[C@@H]1O[C@@H](O[C@H]2CC[C@@]3(C)C(CC[C@]4(C)C3CC=C3[C@@H]5CC(C)(C)CC[C@]5(C(=O)O[C@@H]5O[C@H](CO)[C@@H](O)[C@H](O)[C@H]5O)CC[C@]34C)[C@]2(C)CO)[C@H](O)[C@H](O[C@@H]2O[C@H](CO)[C@@H](O)[C@H](O)[C@H]2O)[C@H]1O` (some centres undefined): the outcome is “inactive [at 9.29 µM]”.

As for `COc1ccc(-c2c(C)nn3c(NCCN4CCOCC4)cc(C)nc23)cc1OC`, the Potency result was “inactive”.

As for `CN(CC1COCCO1)S(=O)(=O)Nc1ccc2ccc3ncc(-c4cnn(C)c4)cc3c(=O)c2c1` (centres undefined), the Potency was 11.6 µM (active).

`CC1(C)CC[C@]2(C(=O)O[C@@H]3O[C@H](CO)[C@@H](O)[C@H](O)[C@H]3O)CC[C@]3(C)C(=CCC4[C@@]5(C)CC[C@H](O[C@@H]6O[C@H](C(=O)O)[C@H](O)[C@H](O)[C@H]6O)C(C)(C)C5CC[C@]43C)[C@@H]2C1` (some centres undefined): the Potency entry was “inactive”.

In the case of `CC1(CO)CC(O)[C@]2(C(=O)O)CCC34CC3(C=CC3[C@]5(C)C(CC[C@]34C)C(C)(CO)[C@@H](O)[C@H](O)[C@@H]5O)C2C1` (some centres undefined), the Potency result was “inactive”.

Regarding `CC(=O)O[C@@H]1CC2C(/C=C(\C)C(=O)[C@@]3(O)C[C@@H](C)[C@H](OC(=O)c4ccccc4)C3/C=C/1C)C2(C)C` (some centres undefined), the Potency result was “inactive”.

Consider `C#Cc1cccc(Nc2nc3cc(C(=O)O)ccc3c3cncnc23)c1`, for which the Potency is 5.8 µM (active).

As for `N#Cc1ccc2ncnc(NCCc3ccccc3)c2c1`, the Potency was 16.4 µM (active).

As to `CN1CCc2cc3c(cc2C(=O)Cc2cc4c(cc2C1)OCO4)OCO3`, the Potency entry is “inactive”.

As to `CCN(Cc1ccccc1)C(=O)Cn1c(=O)n(C)c2cnc(-c3ccccc3)nc21`, the Potency result is “inactive”.

With `CC(=O)C=C=C1C(C)(C)CC(O)CC1(C)O[C@@H]1O[C@H](CO[C@H]2OC[C@](O)(CO)[C@H]2O)[C@@H](O)[C@H](O)[C@H]1O` (some centres undefined), the Potency result was “inactive”.

As for `C=C1C(=O)O[C@@H]2C[C@H](C)[C@@H]3CC(=O)[C@H](O)[C@@]3(C)C[C@H]12`, the Potency result is “inactive”.

For `COC1CC(O[C@H]2CC[C@]3(C)C4CC[C@@]5(C)C(=O)[C@]4(CC[C@@H]3C2)CC[C@@H]5C2=CC(=O)OC2)OC(C)C1OC1OC(COC2OC(CO)C(O)C(O)C2O)C(O)C(O)C1O` (some centres undefined), the Potency was 3.48 µM (active).

For `COc1cc2ncnc(Nc3cccc(I)c3)c2cc1OC`, the Potency is 6.51 µM (active).

Turning to `Cc1nc(NC(=O)N2CCCC2C(N)=O)sc1-c1ccnc(C(C)(C)C(F)(F)F)c1` (centres undefined), the Potency is 23.1 µM (active).

Consider `COc1c(C)cc(NC(=O)c2nn(Cc3ccc(F)cc3)c3c2CN(C(=O)c2ccc[nH]2)C[C@]3(C)C(N)=O)cc1C`, for which the outcome is “inactive [at 9.29 µM]”.

Take `C/C(=N\N=C(N)N)c1cc(NC(=O)CCCCCCCCC(=O)Nc2cc(/C(C)=N/N=C(N)N)cc(/C(C)=N/N=C(N)N)c2)cc(/C(C)=N/N=C(N)N)c1`: the Potency was 14.6 µM (active).

With `NC(=O)c1nc(Nc2ccccc2)sc1NC(=O)C1CCCCC1`, the Potency result was “inactive”.

For `Cc1cc2c(F)c(Oc3ncnn4cc(OCC(C)OC(=O)C(C)N)c(C)c34)ccc2[nH]1` (centres undefined), the Potency is 16.4 µM (active).

As for `Nc1nc(Nc2ccc3c(c2)CCC(N2CCCC2)CC3)nn1-c1cc2c(nn1)-c1ccccc1CCC2` (centres undefined), the Potency is 11.6 µM (active).

Take `C=C1C(=O)O[C@@H]2C[C@@]3(C)C[C@@H](O)C[C@H](C)C3=C[C@H]12`: the Potency result is “inactive”.

Regarding `CC(C)S(=O)(=O)c1ccc2nccc(Nc3ccc4scnc4c3)c2c1`, the Potency result was “inactive”.

Turning to `CO[C@H]1O[C@@H]2O[C@@]3(C)CCC4[C@H](C)CCC([C@H]1C)[C@]42OO3` (some centres undefined), the Potency entry was “inactive”.

For the molecule `COc1cc(F)c(C(C)C)cc1-c1ccc(C(F)(F)F)cc1CN1C(=O)OC(c2cc(C(F)(F)F)cc(C(F)(F)F)c2)C1C` (centres undefined), the Potency result was “inactive”.

In the case of `COc1cc2ncnc(Oc3ccc(CC(=O)Nc4cnn(C(C)C)c4)cc3)c2cc1OC`, the Potency result is “inactive”.

For the molecule `C=C1C(=O)O[C@@H]2/C=C(\CO)CC/C=C(/C=O)C[C@H](O)[C@@H]12`, the Potency result is “inactive”.

On to `Cc1nc(NC(=O)N2CCC[C@H]2C(N)=O)sc1-c1ccnc(C(C)(C)C(F)(F)F)c1`, for which the Potency is 11.6 µM (active).

With `CC1(C)CN(C(=O)c2ccc(-c3cccc4nc(NC(=O)C5CC5)nn34)cc2)C1`, the Potency entry is “inactive”.

Turning to `CC1=C(c2ccc(NC(=O)c3c(F)cccc3F)cc2)CN(c2nccs2)CC1`, the Potency entry was “inactive”.

With `COC1C(OC(=O)/C=C/C=C/C=C/C=C/C(=O)O)CCC2(CO2)C1C1(C)OC1CC=C(C)C` (centres undefined), the Potency entry was “inactive”.

For `CC(C)(F)CC(NC(c1ccc(-c2ccc(S(C)(=O)=O)cc2)cc1)C(F)(F)F)C(=O)NC1(C#N)CC1` (centres undefined), the Potency entry was “inactive”.

`Cn1cc(C2=C(c3coc4ccccc34)C(=O)NC2=O)c2cc(Br)ccc21`: the Potency entry is “inactive”.

Regarding `C1=C/COCc2cc(ccc2OCCN2CCCC2)Nc2nccc(n2)-c2cccc(c2)COC/1`, the Potency was 4.61 µM (active).

As for `C=C1CC[C@@H]2[C@](C)(CO)[C@H](O)CC[C@@]2(C)[C@@H]1C/C=C1/C(=O)OCC1OC(=O)/C(=C/CO)C(O)C[C@@H]1C(=C)CC[C@@H]2[C@](C)(CO)[C@H](O)CC[C@]21C` (some centres undefined), the Potency entry was “inactive”.

Take `Cn1sc(=O)n(Cc2ccccc2)c1=O`: the Potency is 7.31 µM (active).

For the molecule `C=CC(=O)Nc1cccc(Nc2nc(Nc3ccc(NC4CN(CCF)C4)cc3OC)ncc2C(F)(F)F)c1`, the Potency was 10.3 µM (active).

For the molecule `O=c1cc(N2CCN(c3cccc(C(F)(F)F)c3)CC2)[nH]c(=O)n1C1CCCCC1`, the Potency result is “inactive”.

Consider `CN(C)c1cccc(Oc2cnc(Nc3cccc(O)c3)nc2)c1`, for which the Potency entry was “inactive”.
